Results: PubChem BioAssay AID1159580 (chemical genetic matrix, 2015)
Where “and” joins values, the source holds several entries; their conditions need not be identical. Equal values may be shown once. The whole screen tested about 5,500 compounds, of which about 2,000 (36%) were called active. Another 18% or so got no clear call; they are omitted. Cut-off read from the data, not from the text of the source: active = normalized growth mostly below about 0.91 (no sharp cut-off); inconclusive = no clear call, values can overlap the other calls; inactive = mostly above about 0.92. The list shows a part of the results.

Assay: chemical genetic growth profiling, strain panel (AID 1159580);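 note: tested at 20 µM; growth read once vehicle control cultures reached saturation at 30 °C; 1 = growth at the plate median or of vehicle wells; lower values mean less growth of the strain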
Details: growth OD
[1] = S. cerevisiae deletion strains, locus YBR021W, strain FUR4, active compounds read low
[2] = S. cerevisiae deletion strains, locus YBR229C, strain ROT2, active compounds read low
[3] = S. cerevisiae deletion strains, locus YCL029C, strain bik1, active compounds read low
[4] = S. cerevisiae deletion strains, locus YDL035C, strain GPR1, active compounds read low
[5] = S. cerevisiae deletion strains, locus YDL074C, strain BRE1, active compounds read low
[6] = S. cerevisiae deletion strains, locus YDL101C, strain DUN1, active compounds read low
[7] = S. cerevisiae deletion strains, locus YDL134C, strain PPH21, active compounds read low
[8] = S. cerevisiae deletion strains, locus YDL185W, strain tfp1, active compounds read low
[9] = S. cerevisiae deletion strains, locus YDL192W, strain arf1, active compounds read low
[10] = S. cerevisiae deletion strains, locus YDR101C, strain arx1, active compounds read low
[11] = S. cerevisiae deletion strains, locus YDR162C, strain NBP2, active compounds read low
[12] = S. cerevisiae deletion strains, locus YDR318W, strain mcm21, active compounds read low
[13] = S. cerevisiae deletion strains, locus YDR388W, active compounds read low
[14] = S. cerevisiae deletion strains, locus YDR502C, strain sam2, active compounds read low
[15] = S. cerevisiae deletion strains, locus YEL061C, strain CIN8, active compounds read low
[16] = S. cerevisiae deletion strains, locus YER110C, active compounds read low
[17] = S. cerevisiae deletion strains, locus YER155C, strain BEM2, active compounds read low
[18] = S. cerevisiae deletion strains, locus YER167W, strain BCK2, active compounds read low
[19] = S. cerevisiae deletion strains, locus YGL078C, strain dbp3, active compounds read low
[20] = S. cerevisiae deletion strains, locus YGL086W, strain mad1, active compounds read low
[21] = S. cerevisiae deletion strains, locus YGL248W, strain PDE1, active compounds read low
[22] = S. cerevisiae deletion strains, locus YGR078C, strain PAC10, active compounds read low
[23] = S. cerevisiae deletion strains, locus YGR135W, strain pre9, active compounds read low
[24] = S. cerevisiae deletion strains, locus YGR252W, strain gcn5, active compounds read low
[25] = S. cerevisiae deletion strains, locus YHR030C, strain SLT2, active compounds read low
[26] = S. cerevisiae deletion strains, locus YHR079C, strain IRE1 (second series), active compounds read low
[27] = S. cerevisiae deletion strains, locus YHR079C, strain IRE1, active compounds read low
[28] = S. cerevisiae deletion strains, locus YHR094C, strain hxt1, active compounds read low
[29] = S. cerevisiae deletion strains, locus YHR129C, strain ARP1, active compounds read low
[30] = S. cerevisiae deletion strains, locus YHR200W, strain rpn10, active compounds read low
[31] = S. cerevisiae deletion strains, locus YIL066C, strain RNR3, active compounds read low
[32] = S. cerevisiae deletion strains, locus YIL073C, strain SPO22, active compounds read low
[33] = S. cerevisiae deletion strains, locus YIL125W, strain kgd1, active compounds read low
[34] = S. cerevisiae deletion strains, locus YIR030C, strain dcg1, active compounds read low
[35] = S. cerevisiae deletion strains, locus YJL095W, strain BCK1, active compounds read low
[36] = S. cerevisiae deletion strains, locus YJL134W, strain LCB3, active compounds read low
[37] = S. cerevisiae deletion strains, locus YJL168C, strain set2, active compounds read low
[38] = S. cerevisiae deletion strains, locus YJL187C, strain SWE1 (second series), active compounds read low
[39] = S. cerevisiae deletion strains, locus YJR043C, strain POL32, active compounds read low
[40] = S. cerevisiae deletion strains, locus YJR066W, strain TOR1, active compounds read low
[41] = S. cerevisiae deletion strains, locus YKL009W, strain mrt4, active compounds read low
[42] = S. cerevisiae deletion strains, locus YKL068W, active compounds read low
[43] = S. cerevisiae deletion strains, locus YKL085W, strain MDH1 (second series), active compounds read low
[44] = S. cerevisiae deletion strains, locus YKL085W, strain MDH1, active compounds read low
[45] = S. cerevisiae deletion strains, locus YKR001C, strain vps1, active compounds read low
[46] = S. cerevisiae deletion strains, locus YLR039C, strain RIC1, active compounds read low
[47] = S. cerevisiae deletion strains, locus YLR058C, strain SHM2, active compounds read low
[48] = S. cerevisiae deletion strains, locus YLR102C, strain apc9, active compounds read low
[49] = S. cerevisiae deletion strains, locus YLR113W, strain HOG1, active compounds read low
[50] = S. cerevisiae deletion strains, locus YLR262C, strain YPT6, active compounds read low
[51] = S. cerevisiae deletion strains, locus YLR268W, strain sec22, active compounds read low
[52] = S. cerevisiae deletion strains, locus YLR330W, strain CHS5, active compounds read low
[53] = S. cerevisiae deletion strains, locus YLR342W, strain FKS1 (second series), active compounds read low
[54] = S. cerevisiae deletion strains, locus YLR371W, strain rom2, active compounds read low
[55] = S. cerevisiae deletion strains, locus YLR418C, strain cdc73, active compounds read low
[56] = S. cerevisiae deletion strains, locus YML016C, strain PPZ1, active compounds read low
[57] = S. cerevisiae deletion strains, locus YML032C, strain rad52, active compounds read low
[58] = S. cerevisiae deletion strains, locus YML124C, strain tub3, active compounds read low
[59] = S. cerevisiae deletion strains, locus YMR078C, strain ctf18, active compounds read low
[60] = S. cerevisiae deletion strains, locus YMR223W, strain ubp8, active compounds read low
[61] = S. cerevisiae deletion strains, locus YMR307W, strain GAS1, active compounds read low
[62] = S. cerevisiae deletion strains, locus YNL067W, strain RPL9B, active compounds read low
[63] = S. cerevisiae deletion strains, locus YNL183C, strain NPR1, active compounds read low
[64] = S. cerevisiae deletion strains, locus YNL233W, strain BNI4, active compounds read low
[65] = S. cerevisiae deletion strains, locus YNL250W, strain rad50, active compounds read low
[66] = S. cerevisiae deletion strains, locus YNL271C, strain bni1, active compounds read low
[67] = S. cerevisiae deletion strains, locus YNL298W, strain CLA4, active compounds read low
[68] = S. cerevisiae deletion strains, locus YNL307C, strain MCK1, active compounds read low
[69] = S. cerevisiae deletion strains, locus YNR052C, strain pop2, active compounds read low
[70] = S. cerevisiae deletion strains, locus YOL012C, strain htz1
[71] = S. cerevisiae deletion strains, locus YOL147C, strain pex11, active compounds read low
[72] = S. cerevisiae deletion strains, locus YOR061W, strain CKA2, active compounds read low
[73] = S. cerevisiae deletion strains, locus YOR069W, strain VPS5, active compounds read low
[74] = S. cerevisiae deletion strains, locus YOR136W, strain idh2, active compounds read low
[75] = S. cerevisiae deletion strains, locus YOR144C, strain elg1, active compounds read low
[76] = S. cerevisiae deletion strains, locus YOR184W, strain ser1, active compounds read low
[77] = S. cerevisiae deletion strains, locus YOR231W, strain MKK1, active compounds read low
[78] = S. cerevisiae deletion strains, locus YOR316C, strain cot1, active compounds read low
[79] = S. cerevisiae deletion strains, locus YPL256C, strain CLN2, active compounds read low
[80] = S. cerevisiae deletion strains, locus YPR119W, strain clb2, active compounds read low
[81] = S. cerevisiae deletion strains, locus YPR141C, strain kar3, active compounds read low
[82] = S. cerevisiae deletion strains, locus YPR163C, strain tif3, active compounds read low
[83] = S. cerevisiae deletion strains, locus YPR167C, strain met16, active compounds read low
[84] = S. cerevisiae deletion strains, strain wtn01, active compounds read low

Measured: normalized growth

COc1cccc(O)c1O
inactive: [1] 1.02 | [2] 1.04 | [3] 1 | [4] 1.03 | [5] 1.01 | [6] 1.01 | [7] 1.08 | [8] 1.01 | [9] 1 | [10] 1.01 | S. cerevisiae deletion strains, locus YDR150W, strain NUM1, active compounds read low 1.04 | [11] 1.07 | [12] 1 | [13] 1.01 | [14] 1.01 | [15] 1.02 | [16] 0.996 | [17] 1.04 | [18] 1.05 | [19] 1.01 | [20] 0.999 | [21] 1.03 | [22] 1.05 | [23] 0.976 | [24] 0.936 | [25] 1.03 and 0.988 | [26] 1.02 | [27] 0.999 | [28] 1 | [29] 1.02 | [30] 1 | [31] 1.06 | [32] 1.03 | [33] 1 | [34] 1.04 | [35] 1.02 and 0.997 | [36] 1.03 | [37] 1 | [38] 0.976 | [39] 1.04 | [40] 0.925 | [41] 1.01 | [42] 1.01 | [43] 1.02 | [44] 1.02 | [45] 1.02 | [46] 1.17 | [47] 0.995 | [48] 0.995 | [49] 0.989 | [50] 1.15 | [51] 0.989 | [52] 1.03 | [53] 1.01 | [54] 1 | [55] 1.01 | [56] 1.03 | [57] 1.01 | [58] 1.01 | [59] 0.99 | [60] 0.997 | [61] 1.09 | [62] 1.05 | [63] 0.926 | [64] 1.05 | [65] 0.996 | [66] 0.994 | [67] 0.99 | [68] 1.01 | [69] 1.01 | S. cerevisiae deletion strains, locus YOL006C, strain TOP1, active compounds read low 1.27 | [70] 0.899 | [71] 1 | [72] 1.02 | [73] 1.02 | [74] 0.994 | [75] 1.01 | [76] 1.02 | [77] 1.01 | [78] 0.995 | [79] 0.994 | [80] 1.02 | [81] 1.01 | [82] 0.978 | [83] 1.02 | [84] 0.997

COc1ccc2c(c1OC)OC[C@@H](c1ccc(OC)c(OC)c1OC)C2
inactive: S. cerevisiae deletion strains, locus YAL013W, strain DEP1, active compounds read low 1.01 | [1] 0.972 | [2] 1 | [3] 1.01 | [4] 1.01 | [5] 0.999 | [6] 1.01 | [7] 0.999 | [8] 1.02 | [9] 1.01 | [10] 1 | [11] 1 | [12] 1.03 | [13] 1.01 | [14] 0.996 | [15] 1.01 | [16] 1 | [17] 1.01 | [18] 1.03 | [19] 1 | [20] 0.994 | [21] 1.01 | [22] 0.998 | [23] 0.999 | [24] 0.976 | [25] 1.02 and 1.03 | [26] 1.01 | [27] 1.02 | [28] 1.01 | [29] 1.02 | [30] 1.01 | [31] 1.01 | [32] 1.03 | [33] 1 | [34] 1.01 | [35] 0.998 and 1.04 | [36] 1.01 | [37] 1.01 | [38] 1 | [39] 1.02 | [40] 0.983 | [41] 1.01 | [42] 1 | [43] 0.993 | [44] 0.993 | S. cerevisiae deletion strains, locus YKL190W, strain CNB1, active compounds read low 1.01 | [45] 1 | [46] 1.13 | [47] 1 | [48] 1.02 | [49] 0.939 | [50] 1.14 | [51] 0.996 | [52] 1.01 | [53] 1.04 | [54] 1.01 | [55] 0.988 | [56] 1.02 | [57] 1.02 | [58] 1 | [59] 1 | [60] 0.999 | S. cerevisiae deletion strains, locus YMR263W, strain SAP30, active compounds read low 0.996 | [61] 0.927 | [62] 1.01 | [63] 0.97 | [64] 0.997 | [65] 0.998 | [66] 0.999 | [67] 0.998 | [68] 1.04 | S. cerevisiae deletion strains, locus YNL322C, strain KRE1, active compounds read low 1.01 | [69] 1.02 | [70] 1.06 | [71] 1 | [72] 1.01 | [73] 1.01 | [74] 1.01 | [75] 1 | [76] 0.976 | [77] 1.06 | [78] 1.01 | S. cerevisiae deletion strains, locus YPL241C, strain CIN2, active compounds read low 1.01 | [79] 1.06 | [80] 1 | [81] 1.02 | [82] 1.01 | [83] 1.01 | [84] 1.02 | S. cerevisiae strains, strain wild type, active compounds read low 1.01
